Where a name gives a salt, the structure may show the parent alone. ± gives the standard deviation of the averaged measurements.
System: E. coli TESEC Alr+ wild-type control
Assay: growth (OD600 after 10 h); higher = more growth (less inhibition)
Conditions: compound 0.1 mM; raw OD600 reference: median of DMSO wells 0.49, cell-free background 0.052
Description: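 TESEC Mtb Alr E. coli (ΔaraC ΔtolC ΔentC Δalr ΔdadX, arabinose-inducible Mtb Alr) or the Alr+ wild-type control strain, grown in defined M9-fructose medium without D-alanine in 96-well plates with Prestwick library compounds at 0.1 mM and 1% DMSO. Low Alr induction is 0.1 µM arabinose and high induction is 10 mM arabinose.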

SMILES | growth
CC(C)CC(N(C)C)C1(c2ccc(Cl)cc2)CCC1 (stereo not given) [Sibutramine HCl] | 0.602 ± 0.091
N[C@@H]1C[C@H]1c1ccccc1 [Tranylcypromine hydrochloride] | 0.529 ± 0.055
Fc1ccc(C(OCCN2CCN(CCCc3ccccc3)CC2)c2ccc(F)cc2)cc1 | 0.04777 ± 0.00025
O=C(CCCN1CCC2(CC1)C(=O)NCN2c1ccccc1)c1ccc(F)cc1 [Spiperone] | 0.509 ± 0.042
C[C@]12C[C@H]3S[C@H]3C[C@@H]1CC[C@@H]1[C@@H]2CC[C@]2(C)[C@@H](O)CC[C@@H]12 [Epitiostanol] | 0.534 ± 0.0058
COc1cc2c(c(OC)c1OC)-c1ccc(OC)c(=O)cc1[C@@H](NC(C)=O)CC2 [Colchicine] | 0.6712 ± 0.00062
CNC(C)(C)Cc1ccccc1 [Mephentermine hemisulfate] | 0.48 ± 0.047
CN1[C@@H]2CC[C@H]1C[C@@H](OC1c3ccccc3CCc3ccccc31)C2 [Deptropine citrate] | 0.04883 ± 0.00038
Oc1cc(Cl)ccc1Oc1ccc(Cl)cc1Cl [Triclosan] | 0.0516 ± 0.0015
CCC1(CC)C(=O)C=CNC1=O [Pyrithyldione] | 0.458 ± 0.024
O=P1(N(CCCl)CCCl)NCCCO1 (stereo not given) [Cyclophosphamide] | 0.57 ± 0.069
CC(=O)OC1CN2CCC1CC2 (stereo not given) [Aceclidine Hydrochloride] | 0.459 ± 0.015
C[N+]1(C)CCCC(OC(=O)C(O)(c2ccccc2)c2ccccc2)C1 (stereo not given) [Mepenzolate bromide] | 0.435 ± 0.012
COc1cc([C@@H]2c3cc4c(cc3[C@H](O)[C@H]3COC(=O)[C@H]23)OCO4)cc(OC)c1OC [Podophyllotoxin] | 0.545 ± 0.085
NCC1(CC(=O)O)CCCCC1 [Gabapentin] | 0.565 ± 0.076
CO[C@]12C[C@@H](COC(=O)c3cncc(Br)c3)CN(C)[C@@H]1Cc1cn(C)c3cccc2c13 [Nicergoline] | 0.481 ± 0.049
COc1ccc2c(c1)[C@]13CCCC[C@@H]1[C@H](C2)N(C)CC3 [Dextromethorphan hydrobromide monohydrate] | 0.469 ± 0.03
CN1C[C@H](CNC(=O)OCc2ccccc2)C[C@@H]2c3cccc4c3c(cn4C)C[C@H]21 [Metergoline] | 0.04927 ± 5.8e-05
CC(C)N(CCC(C(N)=O)(c1ccccc1)c1ccccn1)C(C)C (stereo not given) [Disopyramide] | 0.543 ± 0.056
NC(=O)OCCCc1ccccc1 [Phenprobamate] | 0.562 ± 0.087

SMILES | growth
O[C@@H]1CCCC[C@H]1N1CCC(c2ccccc2)CC1 [L(-)-vesamicol hydrochloride] | 0.521 ± 0.091
CCC(=O)O[C@@](Cc1ccccc1)(c1ccccc1)[C@@H](C)CN(C)C [Levopropoxyphene napsylate] | 0.566 ± 0.042
C[C@@H]1C[C@@H]([C@H](O)CC2CC(=O)NC(=O)C2)C(=O)[C@@H](C)C1 [Cycloheximide] | 0.529 ± 0.06
C=C1CC[C@@]2(O)[C@H]3Cc4ccc(O)c5c4[C@@]2(CCN3CC2CC2)[C@H]1O5 [Nalmefene hydrochloride] | 0.4625 ± 0.0046
CC(C)[N+](C)(CCC(C(N)=O)(c1ccccc1)c1ccccc1)C(C)C [Isopropamide iodide] | 0.516 ± 0.045
O=c1[nH]c2ccccc2n1C1CCN(CCCC(c2ccc(F)cc2)c2ccc(F)cc2)CC1 [Pimozide] | 0.52 ± 0.043
CC[N+]1(C)CCCC(OC(=O)C(O)(c2ccccc2)c2ccccc2)C1 (stereo not given) [Pipenzolate bromide] | 0.424 ± 0.016
C=CCC1(CC(C)C)C(=O)NC(=O)NC1=O [Butalbital] | 0.516 ± 0.029
C[C@]12CCC(=O)C=C1C=C[C@@H]1[C@@H]2CC[C@@]2(C)[C@H]1CC[C@@]2(O)CCC(=O)O [Canrenoic acid potassium salt] | 0.502 ± 0.031
CCN[C@@H](C)Cc1cccc(C(F)(F)F)c1 [Dexfenfluramine hydrochloride] | 0.466 ± 0.025
C[C@@]12N[C@@H](Cc3ccccc31)c1ccccc12 [(-)-MK 801 hydrogen maleate] | 0.564 ± 0.017
CC(C)(C)NCC(O)c1ccccc1Cl (stereo not given) [Tulobuterol] | 0.507 ± 0.082
OC(c1ccccc1)(c1ccccc1)C1CCNCC1 [Azacyclonol] | 0.523 ± 0.032
C[C@]12CC[C@H](O)C[C@@H]1CC[C@@H]1[C@@H]2CC[C@]2(C)C(=O)CC[C@@H]12 [Epiandrosterone] | 0.252 ± 0.013
COc1ccc(CN2CCNCC2)c(OC)c1OC [Trimetazidine dihydrochloride] | 0.584 ± 0.012
c1ccc2c(c1)OCC(C1=NCCN1)O2 (stereo not given) [Idazoxan hydrochloride] | 0.598 ± 0.015
CN1C(=O)CCS(=O)(=O)C1c1ccc(Cl)cc1 (stereo not given) [Chlormezanone] | 0.615 ± 0.1
CCN(C(C)=O)c1cccc(-c2ccnc3c(C#N)cnn23)c1 [Zaleplon] | 0.504 ± 0.065
O=[N+]([O-])O[C@@H]1CO[C@H]2[C@@H]1OC[C@@H]2O [Isosorbide mononitrate] | 0.548 ± 0.053
CC(=O)OCC(=O)[C@H]1CC[C@H]2[C@@H]3CC[C@H]4C[C@H](O)CC[C@]4(C)[C@H]3C(=O)C[C@]12C [Alfadolone acetate] | 0.474 ± 0.013

— the supplement of paper PMC9262897, “Low-cost anti-mycobacterial drug discovery using engineered E. coli” (Nature Communications, 2022)
